Measurements from the supplement of paper PMC12632987.

Assays:
UCHL1, P09936 = assay: median log2 fold change of GCK-ALFA target abundance (FLAG IP / Myc IP barcode read proportion) (log2 ratio); each designed protein is fused to an ALFA-tag nanobody in HEK293 cells to bring the named protein to FLAG-tagged glucokinase (GCK); Myc marks an untargeted standard; higher = target protein stabilised (more abundant); settings: target protein: 3xFLAG-MCP-GCK-ALFA reporter; HEK293 landing pad (RPLP)
Summary of the method: (§1)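 Sequencing of reverse-transcribed, amplified circular RNA barcodes from anti-FLAG and anti-Myc immunoprecipitates provided the readout for an ALFA-nanobody-fused binder library recombined into HEK293 landing-pad cells. Those cells were induced with 2 μg mL^−1 doxycycline, transfected with a plasmid expressing a FLAG-tagged target and a Myc-tagged standard, and lysed after 48 h. Target abundance is the per-binder median log2 ratio of FLAG to Myc barcode read proportions. Only barcodes at a proportion of ≥10^−7 in both replicates and binders with ≥3 barcodes per replicate were kept, with a 10^−6 pseudocount added before the two replicates were pooled.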

GABARAPL2, P60520 = assay: as above; settings: target protein: 3xFLAG-MCP-GCK-ALFA reporter; HEK293 landing pad (RPLP)
GABARAPL2, P60520, sequence (P60520 whole entry): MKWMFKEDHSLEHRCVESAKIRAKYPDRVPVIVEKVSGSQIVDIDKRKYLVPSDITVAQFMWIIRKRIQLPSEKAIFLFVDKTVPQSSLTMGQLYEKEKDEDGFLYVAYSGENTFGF
Summary of the method: as §1

UCHL1, P09936, sequence (P09936 whole entry, looked up, the tested form may be a part): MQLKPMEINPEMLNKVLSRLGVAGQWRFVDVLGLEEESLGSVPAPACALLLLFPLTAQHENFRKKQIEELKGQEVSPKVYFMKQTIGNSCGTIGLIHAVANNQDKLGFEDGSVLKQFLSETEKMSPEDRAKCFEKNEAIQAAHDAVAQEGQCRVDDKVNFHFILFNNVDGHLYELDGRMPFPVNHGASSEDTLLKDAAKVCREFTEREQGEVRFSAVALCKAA

B1: uchl1_122_7429 (protein)
chain: MVRVEVVGRRRTVEALAEVIREVAARHGIDVRVEIEELSPTTARLVVDIRVPPMSDAALEAALADLERRAAELVERLGLSRAEVGIATTRIVRGIRRAAA
UCHL1, P09936
  median log2 fold change: 0.096

B2: GBRAPL2_93_7424 (protein)
chain: NKVELIVKYLENGKLVKEEREVVSVEEAKAKIEELLKEAVENGEKVSIEIEDKDTGWVFGDYVENEEQAKKALERAKEILEDLAEEGKEVEVTIVIEKIT
GABARAPL2, P60520
  median log2 fold change: 0.137

B3: GBRAPL2_93_7423 (protein)
chain: MKVKVTVIELENGEVVRREERELSVEEAKELIRELLAEAIAAGNRVIIEIYDKETGWTFGYYAEDEEQAEKAYERTSEVLEDLAAEGKEVEVTITIERLE
GABARAPL2, P60520
  median log2 fold change: -0.302

B4: GBRAPL2_93_7425 (protein)
chain: NEVKVTIKHLVDGELVKEEERTVSVEEAKELIKKKLEEAIAAGNKVIIEIDDEDTGWSFGDYVTDEEQAKKALERAKEILEDLAAEGKKVEVEIVIEKIT
GABARAPL2, P60520
  median log2 fold change: -0.332

B5: uchl1_122_7431 (protein)
chain: MKTVTVVVRKKDAPILIEIVREVAAEAGMKVEIEEEELSPNVVKLTITIDTTGLTEEQVEAAVEALERRVAEAMKETGSKSTDLRIAVGKIARAIRKAHA
UCHL1, P09936
  median log2 fold change: -0.183

B6: uchl1_122_7437 (protein)
chain: MITIEVLVSSSISEKVLEIIKKFASKLLKNPKFKIEQVSPGTLKITITGELKDVSEEEIREIYNEALEELGKLQDITPNEKVSANTALRKIARDVARARR
UCHL1, P09936
  median log2 fold change: -0.0419

B7: uchl1_122_7428 (protein)
chain: METVEVVGRRRAIEAFAEIVREVAAEHGIAVEVEIEELSPTTARLTITFDVPPISDEELAAFEEDLARRVAEAVRELGLSPAEFGIAYTKVVRAVRRANA
UCHL1, P09936
  median log2 fold change: -0.0204

B8: uchl1_122_7426 (protein)
chain: METVEVVGRRETIEALAELIREVAAEHGIEVEVRIEELSPTTARLVVTIRVPPISDEELDALIADLEARAAALVEEKGLPRAEVGIATTKIIRAIRRAAA
UCHL1, P09936
  median log2 fold change: 0.214

B9: uchl1_122_7435 (protein)
chain: MITVEVLVTSSLSPAVLAIIKEYASRLLDNAEFELRRVDPGTLLLTVTGELKDVSDEEILAIRREAEERAAKDQTLTPNQRVSFGNALRRIARAVAKALA
UCHL1, P09936
  median log2 fold change: -0.0374

B10: uchl1_122_7436 (protein)
chain: MITIEVLVTSSLSPEGLAIIKDYAAKLLKDAEFKEEEVSPGTLLLTITGELKDVSDEEILEIRREAEERASKNQNLTPNERVSFGNALRRIARAVAKAKA
UCHL1, P09936
  median log2 fold change: 0.0349

B11: uchl1_122_7432 (protein)
chain: AETVTVIVPKEAAPIIVEVLKEVMAEHGATVEVELEELSENTVKITITIDTSGLTEEQVDAAVADLEERMAERFKEAGINSADAKNAVGRIARAIRRAGA
UCHL1, P09936
  median log2 fold change: 0.325

B12: uchl1_122_7433 (protein)
chain: MITIEVEVTSSLSPEALAILKEYAARLLDNAEFKEEKLSPGTLLLTVTGELKDVTDEEILAIENEALERASKMQTLTPNQRVSFGNALRRIARAVAKALA
UCHL1, P09936
  median log2 fold change: 0.0352

B13: uchl1_122_7434 (protein)
chain: MITIEVDVSSSLSPEVLEIIKEFASRLLDNAEFEEEELSPGTRRLTITGELKDVSDEEILEIENEALERASKLQTLTPNERVSFGNALRRIARAVAKARA
UCHL1, P09936
  median log2 fold change: 0.213

B14: uchl1_122_7438 (protein)
chain: MLTIEVDVTSSLSPEGLEILKEYVSKLLDNPKFEEELVSPGTLRLIFTGELKDLTEEEIREIENEALEKAGANQSLTPNQRVSFGNAVRRIARQVAKARA
UCHL1, P09936
  median log2 fold change: 0.324

B15: uchl1_122_7430 (protein)
chain: TVTVEAVGRRETMETLAAVITEVLTAAGLTVEVRIEELSPTTARLTVTISGAPLSDAEVDALIEELRRRAAEAVERLGLDRATVGLAVGRVERGVRRLAA
UCHL1, P09936
  median log2 fold change: 0.13

B16: uchl1_122_7427 (protein)
chain: TATVEVVGRRETIETIAEIIREVAAEHGLEVEVRIEELSPTTARLVVTVRVPPISDEELAAFERALEERMARAVEEKGLSRAEVGIATTKVIRAVRRANA
UCHL1, P09936
  median log2 fold change: 0.284
